PMC12136788
The full ranking holds about 24,000 sequences; the median of “enrichment r” is about 0.99, and the highest 2% start at about 3.7. A selection follows.

T1: UNK ZnF1-3 (human, UniProt Q9C0B0 31-174)
T1 sequence: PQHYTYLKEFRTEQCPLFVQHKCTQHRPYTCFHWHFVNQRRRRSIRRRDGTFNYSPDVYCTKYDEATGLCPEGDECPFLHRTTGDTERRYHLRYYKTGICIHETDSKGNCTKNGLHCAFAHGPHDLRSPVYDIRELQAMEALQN

B1: chr6:82862619:82862620:-_ENSMUSG00000000627_ENSMUST00000000641|mus_mus|FALSE|FALSE (ssRNA)
RNA: GGGAGUUCUACAGUCCGACGAUCAACCUGCUUGUAAUUUCCUACACACUUUUCUGGGUUCCUUUUGUCAUCCCUCAAUAGCUAGAAUGUUGUGAAGUUCAUUUUAAAUGGAAGCCAAGGAAAGAGGGCUCAGCCUCCACUCCACAACAGAGGAUUGAGCAUCA
B2: chr4:107545374:107545375:+_ENSMUSG00000028613_ENSMUST00000106731|mus_mus|FALSE|FALSE (ssRNA)
RNA: GGGAGUUCUACAGUCCGACGAUCGUUGAUGGAUAGCCACAAAGCAUAAUUUUAUUUACAAAAAAAUCAAGCCCCUCAAACCUAAAAAAGCUCUCAACUCAAACAUCCUCUGUAAAUACUGUAUUCAAAUGAUGAGUGAAGUUUCAACAGAGGAUUGAGCAUCA
B3: chr1:174973770:174973771:+_ENSG00000116161_ENST00000406752|hu_mus|FALSE|FALSE (ssRNA)
RNA: GGGAGUUCUACAGUCCGACGAUCGAGUUCCGUCUCAAUCUUGGACUUUUCACUUGUAAGAGUAUCACGUAGUCUUUUCCUAGUGGACUUUUCCAGCAAUACUUUGACCUCUUCUAGGUCUUUCUGCAACUCUUCCAAAACGGACAACAGAGGAUUGAGCAUCA
B4: chr22:19452774:19452775:-_ENSG00000070010_ENST00000399523|hu_hu|hu_hu_hu_mus_False|1_68 (ssRNA)
RNA: GGGAGUUCUACAGUCCGACGAUCCUUCUCAUUGUAGUUGAUAGCAAUCACAUCUCCAGUCGUCAGACAGGCAAAGUUUCUCAAUGCAUUUUCUAAUACCGCUUUAGGGUUGGUAAUAUCCAGGAAGUCUGGGCUCUGAGGUUGCAACAGAGGAUUGAGCAUCA
B5: 64993253_64993373_409_3pUTR_ENSMUSG00000029920_ENSMUST00000031984|mouse|control|control (ssRNA)
RNA: GGGAGUUCUACAGUCCGACGAUCCUUCAGCACUAAGAGAAAUUGGUGACGAAGGACGGGCCUGGGAGGGCUGAGGGGCUGCUUCGGGUGCUUCCUCAAUCUUACUCCUUUUCUCAAAGCGAAAACGGUCCAAGUUGAAAAGAUCAACAGAGGAUUGAGCAUCA
B6: chr2:160855017:160855018:-_ENSMUSG00000057133_ENSMUST00000039782|mus_hu|FALSE|FALSE (ssRNA)
RNA: GGGAGUUCUACAGUCCGACGAUCAUCCUUUUCGAGCUCUUCCAUUGUGGCCCAUUUACAAUGUAAGUAGGAAAAAUUUCUAUACUUAACGUAGAACAGCUCCAAGUCGAACGGAGGUUCUCCUGGGUGAACCUCCUGGACAGUCAACAGAGGAUUGAGCAUCA
B7: chr14:63761926:63761927:+_ENSMUSG00000021939_ENSMUST00000006235|mus_mus|FALSE|FALSE (ssRNA)
RNA: GGGAGUUCUACAGUCCGACGAUCCUGCCAAUGUCAAGCAGAGGGAGAAUUGGUUUAUUGGCACAGACAUUCCUUGUUAAACUACAGGGUUAAGUGGUAACUACAACAAAAAGCAAGUUUUUUUUUCCAGACUAGUUUCAUUGUCAACAGAGGAUUGAGCAUCA
B8: chr1:23381596:23381597:+_ENSG00000004487_ENST00000356634|hu_hu|motif|central (ssRNA)
RNA: GGGAGUUCUACAGUCCGACGAUCAGUUGGUAGGGGUUUUAUCCUCUUAUAGAUGCCGAAGUUGAUAAGACCAUGACGCUCGGAAUAACUGUGAACUCGGUGGACAAGCACAGUAUCACUGUUAUAAGGUGCUUCUAAUUGUUGCAACAGAGGAUUGAGCAUCA
B9: chr1:220276048:220276049:+_ENSG00000067704_ENST00000302637|hu_hu|hu_hu_hu_mus_True|18_88 (ssRNA)
RNA: GGGAGUUCUACAGUCCGACGAUCGCAAAUUGCCUGGUUGGCGGGAAUCGUCCAAGGCUGGGUGGUCCAAACUAAAACGCUAACAGGGGAUGAGGCAUCUGUAAGAGACUCCAACUUUGGAGAAGGCCUCAGGAGGGGGAAUCUCAACAGAGGAUUGAGCAUCA
B10: chr11:111909998:111909999:+_ENSG00000150768_ENST00000533297|hu_hu|FALSE|FALSE (ssRNA)
RNA: GGGAGUUCUACAGUCCGACGAUCACCCUUCCCUUUGGUCCAGCAGGAGUAGCUGGGCAGGGUGCUGAAGGUGUAGGAGCUAAAGGCUGGGGAGUUGGAGGAACAGCGGCCACCGGGGGUGGGGUAGGUGGUGGCACUUGUGGUCAACAGAGGAUUGAGCAUCA
B11: 91020203_91021877_1494_CDS_ENSMUSG00000030091_ENSMUST00000032179|mouse|control|control (ssRNA)
RNA: GGGAGUUCUACAGUCCGACGAUCCAUGACCCCCUUGACGGUGACUGUGGCAACCAUGGAGCUUGACGAAGACCAGCUGAAGUUCCCACUGCCCCCAUGGGCCUUUAUGGUAUACUGAUAGGCGCCUGUCUUUGGUUGCCAUGGCAACAGAGGAUUGAGCAUCA
B12: chr7:7679991:7679992:-_ENSG00000106399_ENST00000396682|hu_hu|hu_hu_hu_mus_False|88_98 (ssRNA)
RNA: GGGAGUUCUACAGUCCGACGAUCUGGGAUGAAUCUUUUCCAGCCUCCCUACGAAGCACACGGGCCGGUCGAUAUACUGUGGUAACAUGCUGGCGUUGACGCGCGCUUUGGGGAGCUGCAUUAUGUCCUCCAUGAUUCUGCCGCCAACAGAGGAUUGAGCAUCA
B13: chr8:104075188:104075189:+_ENSG00000155097_ENST00000518738|hu_hu|motif|central (ssRNA)
RNA: GGGAGUUCUACAGUCCGACGAUCCUUCCUAAACAAGGUGACAUUACACAGGUAACUGUCUUGGUCCUCUGAAAGAACAUUGCGGGACCUUGGAACUACCAUUUCGGCUAGUGUUUCAUACUGCUUAAUCCAGUCGUUGUGGUUCAACAGAGGAUUGAGCAUCA
B14: chr8:122087627:122087628:-_ENSMUSG00000034189_ENSMUST00000036049|mus_hu|FALSE|FALSE (ssRNA)
RNA: GGGAGUUCUACAGUCCGACGAUCUAGUUACAAAAUAAUACUUUUCAGUAGUCUUUCUUGAUGCACAUUUAAAAACCAGCACAACUCCUCUAGUGAAAUGGUCAAUUUCCCUUAAAAAACAACAUCUGAAAUUAUAAGACCUGACAACAGAGGAUUGAGCAUCA

target: T1, UNK ZnF1-3; assay: nsRBNS (natural sequence RNA bind-n-seq); RBNS binding buffer (assumed for nsRBNS): 25 mM Tris pH 7.5, 150 mM KCl, 3 mM MgCl2, 0.01% Triton X-100, 500 ug/ml BSA, 20 U/ml SUPERase-In, 4 C; UNK is unkempt and MSI1 is Musashi-1; names of the RNAs are library labels; protein concentration not given here; high values mean tight binding

| Binder | binding signal [enrichment R] |
| --- | --- |
| B1 | 0.841 |
| B2 | 1.47 |
| B3 | 0.405 |
| B4 | 1.02 |
| B5 | 1.21 |
| B6 | 0.672 |
| B7 | 1.12 |
| B8 | 0.878 |
| B9 | 2.21 |
| B10 | 1.76 |
| B11 | 0.642 |
| B12 | 0.573 |
| B13 | 0.508 |
| B14 | 1.2 |
